# Source: PubChem BioAssay (National Center for Advancing Translational Sciences (NCATS))
# Hits are enriched below; roughly 4% of the tested compounds scored in any of these assays.
# Casp1 inh – blocks human caspase-1 allosterically or competitively. Potency, µM (top dose mostly 57.5 µM), for the others: at the highest dose activity change, negative = inhibition, usual class: inhibitors. Caspase-1 enzyme, Ac-WEHD-AFC fluorogenic rate. P29466. hit rate 0.03% among 75,000;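 further: plate controls were vehicle for no effect and no substrate for full effect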
# Caspase-7 inhib – blocks human caspase-7 allosterically or competitively; Potency, µM (doses to about 57.5 µM), without a hit: at the highest dose activity change, negative = inhibition, actives largely listed as inhibitors; AID 889; recombinant caspase-7, Ac-DEVD-AFC fluorescence rate; hit rate 0.02% among 75,000; P55210; active means well fitted inhibition curve with a large enough effect in the main read-out, with a control signal flat, not every such curve was filed as active; inconclusive means small, poorly fitted or top-dose-only effect, or a change in a side signal; further: % of control where 0% means no effect
# Target sequence (P55210 24-198 limits assumed): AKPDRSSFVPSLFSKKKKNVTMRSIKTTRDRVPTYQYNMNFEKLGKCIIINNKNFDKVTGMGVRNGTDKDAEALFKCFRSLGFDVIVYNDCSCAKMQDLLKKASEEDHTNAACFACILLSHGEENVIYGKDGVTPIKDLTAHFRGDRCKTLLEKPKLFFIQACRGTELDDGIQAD
# Target sequence (P55210 207-303 limits assumed): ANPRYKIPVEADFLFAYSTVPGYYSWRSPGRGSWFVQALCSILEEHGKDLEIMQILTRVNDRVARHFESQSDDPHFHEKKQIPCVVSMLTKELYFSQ
# FLuc inh – blocks Photinus pyralis firefly luciferase activity. P08659. purified firefly luciferase, luminescence, 8 min. Potency, µM (doses to about 57.1 µM), for inactives: at the top dose activity change, negative = inhibition, usual class: inhibitors. hit rate 2.2% among 72,000. AID 411; further: on the % scale 0 is the no-effect control and ±100 the full control effect; nearly all actives have a fitted effect of over 40% in size
#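 Here, luciferase activity is measured as luminescence following an 8 min room-temperature reaction at 10 uM ATP, pH 7.2. Every library sample is titrated.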
# Tau filament bind – binds recombinant human tau filaments | P10636 | recombinant tau filaments, thioflavin S fluorescence, 15 h; filaments grown with octadecylsulfate alongside compound | Potency, µM (doses to about 57.1 µM), inactives show at the top dose activity change, negative = inhibition | hit rate 2% among 71,000;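 further: on the % scale 0 is the no-effect control and ±100 the full control effect; actives lower thioflavin S fluorescence by blocking filaments or displacing dye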
#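 Recombinant tau protein (human, 1 uM final) plus 30 uM ODS in HEPES pH 7.4 with NaCl, DTT and thioflavine S. Compound present from the start; fluorescence at 510 nm after 15 h, 37 C.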
# Bst PK mod – modulators of Bacillus stearothermophilus pyruvate kinase. purified pyruvate kinase, luminescence ATP production; ribose 5-phosphate activator present at AC10. Potency, µM. hit rate 1.2% among 51,000; in the data active means potency below about 11 µM; inconclusive means mostly about 12 µM to 25 µM;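 the screen sought inhibitors and activators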;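 further: scaled between full activation by ribose 5 phosphate and full inhibition by luteolin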
# * = called active by the depositor; i = inactive; ? = inconclusive; . = not tested or not shown; [ ] = remark or other dose. Unless noted, the call rests on the fitted dose curve; in most records, active means well fitted curve in the direction sought with a large enough effect; inconclusive means small, poorly fitted or top-dose-only effect, or another doubt; inactive means no such curve, though single readings can be large; an effect the other way counts as inactive or inconclusive. Potency means the concentration at half of the fitted maximal effect.
SMILES,Casp1 inh,Caspase-7 inhib,FLuc inh,Tau filament bind,Bst PK mod
OC(Cc1ccccc1)(Cc1ccccc1)c1ccccc1,-3.1%[11.5 µM],-1.1%[11.5 µM],1.4%[11.4 µM],11.1%[11.4 µM],.
Cc1ccc(C(=O)Nc2ccc3c(c2)OCO3)cc1S(=O)(=O)N1CCCC1,-1.8%,3.5%,-23.4%,1.8%,>57
CCN(CC)CCCN1C(=O)C(O)=C(C(C)=O)C1c1ccc(OC)cc1OC (centres undefined),0.6%,2.0%,2.2%,-8.5%,.
COc1ccc(NC(=O)c2ccco2)c(OC)c1,1.8%,0.3%,-7.4%,-1.6%,>57
O=[N+]([O-])c1ccc(Cl)cc1Cl,-2.8%,0.1%,.,2.0%,.
CC(=O)CC(=O)Nc1ccccc1,-2.1%,-1.5%,.,0.8%,.
O=C(c1ccccc1)c1ccc(N2CCNCC2)cc1,-2.9%,0.4%,-1.9%,1.8%,>57
Nc1ccccc1NC1=CC(=O)CC(c2ccco2)C1 (centres undefined),-3.2%,-20.8%,-4.9%,15.8µM*,>57
O=C(c1cccc(Cl)c1)N1CCN(C(=O)c2ccco2)CC1,-3.1%,1.3%,4.0%,0.4%,.
CCCCN(C(=O)c1ccc(Cl)cc1)C1CC2CCC(C1)N2C (centres undefined),-0.5%,1.0%,3.9%,15.8µM*,.
O=c1c(-c2ccc(F)cc2)nc2cnc(Oc3ccccc3)nc2n1C[C@H]1CCCO1,?,?,-1.8%[11.4 µM],20µM*,.
O=C(Nc1ccc(N2CCCC2)cc1)c1cccc(F)c1,-9.0%,-8.5%,3.16µM*,-41.5%,?
CCN1CCC[C@H]1CNC(=O)c1c(O)c(Cl)cc(Cl)c1OC,-4.4%,2.1%,12.6µM*,?,.
CC(C)=C[C@H]1[C@@H](COC(=O)c2cc3c(cc2Cl)OCO3)C1(C)C,-1.0%[11.5 µM],2.8%[11.5 µM],2.7%[11.4 µM],-9.5%[11.4 µM],.
CN(C)c1ccc(-c2nc(N3CCNCC3)c3ccccc3n2)cc1,-2.4%,-3.1%,-6.1%[2.29 µM],3.16µM*,.
OCc1nc2ccccc2n1CCCOc1ccc(Br)cc1,-0.9%,-2.0%,12.6µM*,51.3%,?
CC(=O)N1CCN(c2ccc(NCc3ccc(F)cc3)cc2)CC1,3.1%,1.4%,1.2%,?,.
c1ccc2c(c1)NC1(CCCC1)n1c-2nc2ccccc21,?,-19.2%,25.1µM*,0.7%,i
COc1cc(NC(=O)C2CCCO2)c(OC)cc1NC(=O)c1ccccc1 (centres undefined),-0.8%,-1.3%,-4.0%,25.1µM*,>57
O=c1c2ccccc2nc2sc3ccccc3n12,1.0%,-2.0%,-13.7%,15.2%,6.76*
O=C(c1ccc2c(c1)OCCCO2)c1cccs1,-2.2%,1.0%,12.6µM*,-9.9%,.
COc1cc(-c2cc(C(=O)N3CCN(c4ccccn4)CC3)c3ccccc3n2)cc(OC)c1OC,-3.7%,-3.3%,-0.1%,9.1%,>57
COc1ccc(NC(=O)Nc2ccc3nccnc3c2)cc1,-1.9%,-3.1%,6.31µM*,3.16µM*,.
Cc1cc(C)c2c(n1)nn1c(NCCCn3ccnc3)cc(C)nc21,.,?,1.2%,43.6%,>57
O=S(=O)(Nc1cccnc1)c1cccc2cccnc12,-0.8%,-1.7%,-0.9%,-16.9%,.
SMILES,Casp1 inh,Caspase-7 inhib,FLuc inh,Tau filament bind,Bst PK mod
COc1ccccc1CN1CCCC2(CCN(C(=O)c3cc(C(F)(F)F)cc(C(F)(F)F)c3)CC2)C1,-0.1%,-0.1%,0.5%[11.4 µM],-22.0%,.
C=CCNc1ncnc2c1cnn2-c1ccc(Cl)cc1,-0.7%,0.9%,2.51µM*,165.0%,.
Oc1[nH]c2ccccc2c1C=Nc1ccc2c(c1)OCO2,-4.0%,-10.1%,.,.,.
CC[C@H]1NC(=O)c2cc(S(N)(=O)=O)c(Cl)cc2N1,-3.0%[25.7 µM],3.2%[25.7 µM],-3.4%[25.5 µM],-5.9%[25.6 µM],.
COc1ccc(OC)c(Nc2nc(-c3cccs3)cs2)c1,-1.4%,-2.5%,-7.2%,15.8µM*,.
Cc1cccc(C)c1N1C(=O)c2ccccc2C1=O,-2.1%,2.3%,-1.0%,4.0%,.
Cc1nc(N)sc1-c1csc(Nc2ccc(Cl)cn2)n1,-2.8%,-4.9%,-2.8%,15.8µM*,i
CCC(=O)Nc1ccc2oc(-c3cccc(C)c3)nc2c1,-3.5%,-0.1%,2.51µM*,16.8%,2.08*
N=C(N)SCCCN,-3.2%[11.5 µM],3.4%[11.5 µM],2.4%[11.4 µM],4.2%[11.4 µM],.
Fc1ccc([C@H]2CCNC[C@H]2COc2ccc3c(c2)OCO3)cc1,-3.2%,1.5%,5.01µM*,31.6µM*,.
